The list is not random: actives were taken first. Their share in the collection is about 2%.
Exocytosis inh: lytic granule exocytosis inhibition; TALL-104 LAMP-1 surface exposure, flow cytometry; cells stimulated with thapsigargin and PMA; inhibition, % at 10 µM; 360,000 compounds, 0.66% hits; AID 651702;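 active means inhibition above about 55%, limit read from the data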
PG9 Ab binder: binds the HIV-1 gp120 antibody PG9 | TR-FRET gp120-PG9 antibody binding | inhibition, % at 6.7 µM | 360,000 compounds, 0.43% hits | AID 624416; in the data active means inhibition above about 8.5%
VLA-4 inh: inhibition in a human VLA-4 binding assay. P13612. VLA-4 expressing cells, ligand binding flow cytometry. 330,000 compounds, 0.2% hits. inhibition, % (about 7 µM as worked out from the volumes in the protocol). AID 2557; in the data active means inhibition above about 50%
ABCB6 inh 2: inhibitors of human ABC transporter ABCB6. Q9NP58. K562-ABCB6 porphyrin accumulation, flow cytometry, 1 h; active compounds read low. fluorescence ratio to DMSO, % at 10 µM. 360,000 compounds, 0.19% hits. AID 602162;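 active means fluorescence ratio to DMSO below 75%, the collection mean minus 3 SD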;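 further: signal is porphyrin accumulated inside mitochondria; lower ratio means ABCB6 inhibition with less porphyrin fluorescence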
Target sequence (Q9NP58 whole entry, looked up): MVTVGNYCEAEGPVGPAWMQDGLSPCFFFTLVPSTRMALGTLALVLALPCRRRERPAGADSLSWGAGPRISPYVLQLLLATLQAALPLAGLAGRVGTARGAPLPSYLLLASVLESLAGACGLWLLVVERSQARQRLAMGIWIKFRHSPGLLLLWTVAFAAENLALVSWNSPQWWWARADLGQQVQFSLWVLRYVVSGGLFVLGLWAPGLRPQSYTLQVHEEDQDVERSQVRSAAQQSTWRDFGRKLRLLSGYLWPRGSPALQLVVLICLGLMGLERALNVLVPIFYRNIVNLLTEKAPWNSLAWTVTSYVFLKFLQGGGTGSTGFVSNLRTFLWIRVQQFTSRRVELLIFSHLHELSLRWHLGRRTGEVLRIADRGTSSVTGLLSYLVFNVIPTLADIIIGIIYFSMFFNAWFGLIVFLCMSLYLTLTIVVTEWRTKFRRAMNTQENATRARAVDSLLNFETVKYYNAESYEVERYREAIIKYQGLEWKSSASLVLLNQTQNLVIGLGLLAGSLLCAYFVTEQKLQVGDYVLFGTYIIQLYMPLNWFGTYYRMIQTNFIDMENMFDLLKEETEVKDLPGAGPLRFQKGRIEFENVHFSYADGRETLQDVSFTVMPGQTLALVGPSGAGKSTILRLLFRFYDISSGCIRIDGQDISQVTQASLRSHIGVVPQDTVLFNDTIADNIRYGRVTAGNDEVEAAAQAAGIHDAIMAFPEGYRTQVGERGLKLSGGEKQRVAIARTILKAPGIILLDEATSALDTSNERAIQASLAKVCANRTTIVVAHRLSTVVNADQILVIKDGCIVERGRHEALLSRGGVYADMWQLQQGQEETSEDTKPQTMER
NR1D1 modulator: modulates human Rev-erb alpha binding to DNA; Rev-erbα–FITC-DNA binding, fluorescence polarization, 90 min; AID 1259318; activity, % at 10 µM; 370,000 compounds, 0.79% hits; P20393;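 active means activity above about 14%, limit read from the data; passing the limit was not always enough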
VLA-4 mod pick: human VLA-4 allosteric modulation in cherry picked compounds; shares compounds with VLA-4 inh; U937 cells, HUTS-21 LIBS mAb binding, flow cytometry; LDV ligand present at threefold Kd; inhibition, % at 6.7 µM; 1,300 compounds, 2% hits; AID 2813; in the data active means inhibition above about 40%
Each line names hits and unclear results; the compound was inactive in the other large screens (follow-up assays come after a bar, where shown).

COc1cccc(-c2cc(=O)c3cc(NC(=O)c4ccc(Cl)cc4)ccc3[nH]2)c1	VLA-4 inh 50 | VLA-4 mod pick inactive
CCOc1ccc(NC(=O)CN(c2ccc(OCC)cc2)S(=O)(=O)c2c(C)[nH]c(=O)[nH]c2=O)cc1	none | VLA-4 mod pick inactive
CCOc1ccc(NC(=O)CN(C)C(=O)c2ccc(COc3ccccc3)o2)cc1OCC	VLA-4 inh 53.6 | VLA-4 mod pick inactive
Cc1ccc(S(=O)(=O)N2[C@@H](c3cccc(C)c3)C(C(=O)O)=C[C@H]2CC2CCCC2)cc1	none | VLA-4 mod pick inactive
COc1ccc(OC)c(/C=N\NC(=O)c2ccc(-c3ccccc3)cc2)c1	none
CCOC(=O)[C@@]12CCCC=C1N(CCc1ccc(Cl)cc1)C(=O)[C@H]2CC(=O)NCc1ccc(OC)c(OC)c1	none (no result: Exocytosis inh, PG9 Ab binder, VLA-4 inh, ABCB6 inh 2)
CCN(CC)S(=O)(=O)c1ccc(N2CCOCC2)c(NC(=O)c2cc(=O)[nH]c3ccccc23)c1	VLA-4 inh 51 | VLA-4 mod pick inactive
O=C(COC(=O)c1ccc(Cl)cc1)NCC1CCCCC1	none | VLA-4 mod pick inactive
Cc1cc(NS(=O)(=O)c2ccc(NC(=O)CSc3nc4sc(C)c(C)c4c(=O)n3Cc3ccco3)cc2)nc(C)n1	none (no result: Exocytosis inh, PG9 Ab binder, VLA-4 inh, ABCB6 inh 2)
CCCCOCCCNC(=O)C[C@H]1C[C@@]2(C(=O)OC)C(=C[C@H](COCc3ccccc3)O[C@@H]2C)N(Cc2ccco2)C1=O	none (no result: Exocytosis inh, PG9 Ab binder, VLA-4 inh, ABCB6 inh 2)
COC(=O)C(C(=O)OC)[C@H]1C=C[C@@H](C(=O)NS(=O)(=O)c2ccc(C)cc2)N(C(C)=O)C1	none (no result: Exocytosis inh, PG9 Ab binder, VLA-4 inh, ABCB6 inh 2)
CCN(CC)C(=O)Cn1c(=O)oc2ccccc21	none | VLA-4 mod pick inactive
CSc1nc(N)nc(SCC(=O)C23CC4CC(CC(C4)C2)C3)c1C#N	none
O=C(CSc1nnc(COc2ccccc2)n1-c1ccc(Cl)cc1)Nc1ccc(OCc2ccccc2)cc1	none (no result: Exocytosis inh, PG9 Ab binder, VLA-4 inh, ABCB6 inh 2)
COc1ccc(-n2c(=O)[nH]cc(C(=O)Nc3ccccc3)c2=O)cc1	VLA-4 inh 54.8 | VLA-4 mod pick inactive
CCN(c1ccc(OCC(=O)OCC(=O)c2c(N)n(C)c(=O)n(C)c2=O)cc1)S(=O)(=O)c1ccccc1	none
Cc1ccccc1CN1CCCCC(NC(=O)C2CCCCC2)C1=O (stereo not drawn)	none (no result: Exocytosis inh, PG9 Ab binder, VLA-4 inh, ABCB6 inh 2)
CCOC(=O)C(CC)(CC)C(=O)/C=C/c1ccc(Br)cc1	VLA-4 inh 89.7 | VLA-4 mod pick inactive
CC(C)NC(=O)Cn1c(-c2cncs2)nc2ccccc21	none (no result: Exocytosis inh, PG9 Ab binder, VLA-4 inh, ABCB6 inh 2)
COc1ccc(CCN(Cc2cccs2)S(=O)(=O)c2ccc(F)cc2)cc1OC	none (no result: Exocytosis inh, PG9 Ab binder, VLA-4 inh, ABCB6 inh 2)
CCCN(CC(=O)Nc1ccccc1OC)C(=O)Cn1c(=O)oc2ccccc21	none (no result: VLA-4 inh) | VLA-4 mod pick inactive
Cc1ccc(S(=O)(=O)N2[C@@H](c3ccc4c(c3)OCO4)C(C(=O)O)=C[C@H]2CC2CCCC2)cc1	none | VLA-4 mod pick inactive
C=CCNC(=O)c1ccccc1NC(=O)COc1ccccc1	VLA-4 inh 54 | VLA-4 mod pick inactive
Cc1cc(C)c2cc(C#N)c(N3CCCN(S(=O)(=O)c4ccccc4)CC3)nc2c1	none (no result: Exocytosis inh, PG9 Ab binder, ABCB6 inh 2, NR1D1 modulator)
COCCNC(=O)/C(C#N)=C/c1cc(Br)c(O)c(OC)c1	none | VLA-4 mod pick inactive
CCNC(=O)N(C)[C@H]1C[C@H]2c3[nH]c4c(-c5ccc6c(c5)OCO6)cccc4c3CCN2C(=O)[C@H]1[C@H](C)O	none (no result: Exocytosis inh, VLA-4 inh, ABCB6 inh 2)
COc1ccc(-c2noc(C3CCCN(C(=O)Nc4ccc5c(c4)OCO5)C3)n2)cc1 (stereo not drawn)	none (no result: Exocytosis inh, PG9 Ab binder, VLA-4 inh, ABCB6 inh 2)
C[C@H]1COc2cc(N3CCCC3)ccc2S(=O)(=O)N1C	none (no result: Exocytosis inh, PG9 Ab binder, VLA-4 inh, ABCB6 inh 2)
O=C(Cc1ccccc1F)N1CCC(n2nnc3ncccc32)CC1	none (no result: Exocytosis inh, PG9 Ab binder, VLA-4 inh, ABCB6 inh 2)
CC(C)(C)OC(=O)N1CCC(N[C@@H](Cc2c[nH]c3ccccc23)C(=O)NCCc2c[nH]c3ccccc23)(C(=O)NC2CCCCC2)CC1	none (no result: Exocytosis inh, PG9 Ab binder, VLA-4 inh, ABCB6 inh 2)
O=C(N=c1ccn(-c2nc3ccccc3nc2NS(=O)(=O)c2ccccc2)cc1)c1ccccc1Cl	none
CCN1/C(=C\C=C2\C(=O)N(C)C(=S)N2C)Sc2ccccc21	none
Cc1ccc(C=NNC(=O)CSc2nc3sc4c(c3c(=O)n2-c2ccccc2)CCCC4)s1	none (no result: Exocytosis inh, PG9 Ab binder, VLA-4 inh, ABCB6 inh 2)
Nc1nc(CN2CCN(c3ccccc3F)CC2)nc(Nc2ccccc2)n1	VLA-4 inh 76 | VLA-4 mod pick inactive
COCc1cc(Sc2ccc(Br)cc2)nc(-c2ccccc2)n1	none
CCCCOCCCNC(=O)C[C@@H]1C(=O)N(Cc2ccc(OC)cc2)C2=CCN(C(=O)OC(C)(C)C)C[C@]21C(=O)OCC	none (no result: Exocytosis inh, PG9 Ab binder, VLA-4 inh, ABCB6 inh 2)
NS(=O)(=O)c1ccc(NC(=O)Nc2ccccc2)cc1	none | VLA-4 mod pick inactive
Cc1c(NC(=O)CSc2nc(-c3ccco3)cc(C(F)(F)F)n2)c(=O)n(-c2ccccc2)n1C	VLA-4 inh 93 | VLA-4 mod pick inactive
Nc1ncnc2c1ncn2[C@@H]1O[C@H](C(=O)N[C@@H](CCc2ccccc2)C(=O)N2CCN(C(=O)C(F)(F)F)CC2)[C@@H](O)[C@H]1O	none (no result: Exocytosis inh, VLA-4 inh, ABCB6 inh 2)
CC(NC(=O)CSc1nnc(-c2cc3cc(Cl)ccc3o2)n1C)c1ccccc1 (stereo not drawn)	none
Cc1ccc(-c2nn3c(C)nnc3c3ccccc23)cc1S(=O)(=O)NC(C)c1ccccc1 (stereo not drawn)	VLA-4 inh 92 | VLA-4 mod pick inactive
COc1ccc(CNCC#Cc2ccc(C)cc2)c(OC)c1	none (no result: Exocytosis inh, PG9 Ab binder, VLA-4 inh, ABCB6 inh 2)
Cc1ccc(S(=O)(=O)CCC(=O)OCc2ccc(S(=O)(=O)C(C)C)cc2)cc1	VLA-4 inh 51.3 | VLA-4 mod pick inactive
COc1ccccc1CNC(=O)COc1ccccc1OC	none
O=C(Nc1cccc(Cl)c1)Nc1cccc(C(=O)O)c1	none | VLA-4 mod pick inactive
Cc1ccc(C(=O)C(OC(=O)c2cnccn2)c2ccccc2)cc1 (stereo not drawn)	none | VLA-4 mod pick inactive
Cc1ccccc1C(=O)N1CCC(C(=O)Nc2ccccc2Cl)CC1	none | VLA-4 mod pick inactive
c1ccc(OC2CCN(c3ncnc4sccc34)CC2)cc1	none (no result: Exocytosis inh, PG9 Ab binder, VLA-4 inh, ABCB6 inh 2)
COc1cccc(CNS(=O)(=O)c2ccccc2Br)c1	none (no result: Exocytosis inh, VLA-4 inh, ABCB6 inh 2)
O=C(/C=C/c1ccccc1)OCc1cncs1	none
Cc1ccc(C2C(C#N)=C(N)SC(N)=C2C#N)c(C)c1	none (no result: PG9 Ab binder, NR1D1 modulator)
O=C(N[C@H](C(=O)N1CCC[C@H]1C(=O)NC1CCCC1)C1CCCCC1)C1CC1	none (no result: Exocytosis inh, VLA-4 inh, ABCB6 inh 2)
O=C(NCc1ccccc1)[C@H]1CCCN1C(=O)[C@H]1CCCN1C(=O)c1cccc(F)c1	none (no result: Exocytosis inh, VLA-4 inh, ABCB6 inh 2)
COCCn1c(-c2ccco2)nc2nc3ccccc3nc21	VLA-4 inh 92.3 | VLA-4 mod pick inactive
COc1cccc(-c2sc3ccccc3c2-c2ccc(OCCN(C)C)cc2)c1	VLA-4 inh 72.1 | VLA-4 mod pick 44.2
CS(=O)(=O)c1cccc(C(=O)NCc2ccc(F)cc2)c1	VLA-4 inh 93 | VLA-4 mod pick inactive
COc1cccc(-c2sc3ccc(OC)cc3c2-c2ccc(OC)cc2F)c1	none

Assay outcomes deposited in PubChem by several laboratories.
